Measurements published in PubChem BioAssay (NCATS).
The other results are listed elsewhere or left out. Results filed as inconclusive are left out. Calls of active or inactive are those of the source. Calls follow the shape of the dose curve; as a rule, active = well fitted curve in the direction sought with a large enough effect; inconclusive = small, poorly fitted or top-dose-only effect, or another doubt; inactive = no such curve, though single readings can be large; an effect the other way counts as inactive or inconclusive.

What was measured:
[1] = target: DNA polymerase iota (Homo sapiens) (UniProt Q9UNA4); assay: qHTS for Inhibitors of Polymerase Iota: Confirmatory Assay for Cherry-picked Compounds (AID 720496); conditions: Pol iota primer extension, TAMRA/BHQ fluorescence; also: potency is read from the fitted curve at half-maximal effect
In short: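 Human Pol iota (10 nM) was preincubated 15 min at room temperature with compound, then started with 50 nM TAMRA/BHQ-2 quenched primer-template substrate. Fluorescence (ex 525/em 598 nm) was read at 0 and 10 min.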

[2] = target: Flap endonuclease 1 (Homo sapiens) (UniProt P39748); assay: qHTS Assay for the Inhibitors of FEN1: Confirmatory Assay for Cherry-picked Compounds (AID 720498); conditions: FEN1 flap cleavage, TAMRA/BHQ2 fluorogenic DNA substrate; also: potency is read from the fitted curve at half-maximal effect; nearly all actives have a fitted effect of over 60% in size
In short: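 FEN1 at 10 nM was preincubated with compound for 15 min at room temperature, then 50 nM (final) double-flap DNA substrate was added. TAMRA fluorescence released from the BHQ-2-quenched flap was read at 0 and 15 min (ex 525/em 598 nm).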

[3] = target: DNA polymerase eta (Homo sapiens) (UniProt Q9Y253); assay: qHTS for Inhibitors of Polymerase Eta: Confirmatory Assay for Cherry-picked Compounds (AID 720502); conditions: Pol eta primer extension, TAMRA/BHQ fluorescence, 10 min; also: potency is read from the fitted curve at half-maximal effect
In short: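 Enzyme at 10 nM is mixed with pin-transferred compound and left 15 min at room temperature. Substrate (50 nM final) is then added, and plates are read at 0 min and after 10 min.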

[4] = qHTS for small molecule inhibitors of Yes1 kinase: Counter Assay (AID 686950); conditions: series mostly up to 76.9 µM;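 also: no kinase present so only ADP-Glo detection of a fixed ADP amount is tested; luminescence from ADP-Glo reporting ADP in a fixed ATP and ADP mixture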
In short: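 Luminescence read-out from ADP-Glo quantifies a fixed ADP amount (0.02 mM ADP with 0.08 mM ATP) after 60 min at room temperature; signal is normalized between DMSO wells with ATP/ADP and with 0.1 mM ATP alone.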

[5] = qHTS for Inhibitors of WRN Helicase: Thiazole Orange DNA Binding Counterscreen (AID 720499); conditions: thiazole orange DNA binding displacement, fluorescence; series mostly up to 57.1 µM;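 also: drop in dye fluorescence marks compound binding to DNA; nearly all actives have a fitted effect of over 60% in size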; also: potency is read from the fitted curve at half-maximal effect
In short: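 Fluorescence at 530 nm (excitation 480 nm) is measured after compounds incubate 15 min at room temperature with unlabeled DNA (50 nM) bound to thiazole orange (100 nM). Decreased signal indicates nonspecific DNA binding.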

[6] = target: Bifunctional 3'-5' exonuclease/ATP-dependent helicase WRN (Homo sapiens) (UniProt Q14191); assay: qHTS for Inhibitors of WRN Helicase: Confirmatory Assay for Cherry-picked Compounds. (AID 720497); conditions: WRN helicase DNA unwinding, fluorescence kinetic; series mostly up to 57.1 µM; also: nearly all actives have a fitted effect of over 65% in size; also: potency is read from the fitted curve at half-maximal effect
In short: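 Confirmatory retest of cherry-picked hits in 1536-well format. Enzyme (20 nM final) sat with compound for 15 min at room temperature before forked duplex substrate (100 nM) and ATP (2 mM) were added, and unwinding was followed kinetically by red fluorescence.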

Sequence of DNA polymerase eta (Homo sapiens) (Q9Y253 whole entry, looked up): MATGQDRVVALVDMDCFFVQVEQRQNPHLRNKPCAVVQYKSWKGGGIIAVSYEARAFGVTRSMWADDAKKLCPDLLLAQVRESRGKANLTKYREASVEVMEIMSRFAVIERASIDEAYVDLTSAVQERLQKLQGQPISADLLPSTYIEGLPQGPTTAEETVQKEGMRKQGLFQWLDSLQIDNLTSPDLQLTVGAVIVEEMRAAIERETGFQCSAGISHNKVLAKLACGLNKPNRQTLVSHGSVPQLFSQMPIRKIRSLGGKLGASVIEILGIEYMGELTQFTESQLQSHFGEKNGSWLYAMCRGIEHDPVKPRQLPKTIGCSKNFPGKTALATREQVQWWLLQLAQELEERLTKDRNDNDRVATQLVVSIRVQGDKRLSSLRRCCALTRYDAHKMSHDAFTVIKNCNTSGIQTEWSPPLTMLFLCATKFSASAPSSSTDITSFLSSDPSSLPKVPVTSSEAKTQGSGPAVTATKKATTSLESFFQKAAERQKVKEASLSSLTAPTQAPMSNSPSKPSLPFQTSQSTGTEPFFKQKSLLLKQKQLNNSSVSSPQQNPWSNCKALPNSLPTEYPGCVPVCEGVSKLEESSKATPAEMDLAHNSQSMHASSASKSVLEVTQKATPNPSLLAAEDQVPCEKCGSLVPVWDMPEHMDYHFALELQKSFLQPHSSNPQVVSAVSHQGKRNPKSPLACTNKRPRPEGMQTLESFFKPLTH
Sequence of DNA polymerase iota (Homo sapiens) (Q9UNA4 whole entry, looked up): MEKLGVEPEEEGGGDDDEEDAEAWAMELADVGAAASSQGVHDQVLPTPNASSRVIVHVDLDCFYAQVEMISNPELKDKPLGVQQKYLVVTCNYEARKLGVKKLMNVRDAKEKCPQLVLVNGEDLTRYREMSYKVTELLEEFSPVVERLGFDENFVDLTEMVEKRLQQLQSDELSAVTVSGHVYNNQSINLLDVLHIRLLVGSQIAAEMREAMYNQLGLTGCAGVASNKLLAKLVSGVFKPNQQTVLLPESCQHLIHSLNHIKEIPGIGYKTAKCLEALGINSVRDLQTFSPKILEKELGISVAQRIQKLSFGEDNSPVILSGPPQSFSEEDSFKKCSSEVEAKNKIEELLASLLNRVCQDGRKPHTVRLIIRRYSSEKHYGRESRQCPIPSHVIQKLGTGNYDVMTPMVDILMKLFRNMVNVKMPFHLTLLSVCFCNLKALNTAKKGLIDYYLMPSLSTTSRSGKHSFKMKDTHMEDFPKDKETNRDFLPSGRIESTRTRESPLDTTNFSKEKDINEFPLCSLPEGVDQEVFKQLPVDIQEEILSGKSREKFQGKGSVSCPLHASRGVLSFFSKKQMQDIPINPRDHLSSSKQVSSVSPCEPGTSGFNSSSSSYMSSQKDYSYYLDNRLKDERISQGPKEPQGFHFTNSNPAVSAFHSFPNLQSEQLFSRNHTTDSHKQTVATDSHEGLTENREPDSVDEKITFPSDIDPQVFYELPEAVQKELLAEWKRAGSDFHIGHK
Sequence of Flap endonuclease 1 (Homo sapiens) (P39748 whole entry, looked up): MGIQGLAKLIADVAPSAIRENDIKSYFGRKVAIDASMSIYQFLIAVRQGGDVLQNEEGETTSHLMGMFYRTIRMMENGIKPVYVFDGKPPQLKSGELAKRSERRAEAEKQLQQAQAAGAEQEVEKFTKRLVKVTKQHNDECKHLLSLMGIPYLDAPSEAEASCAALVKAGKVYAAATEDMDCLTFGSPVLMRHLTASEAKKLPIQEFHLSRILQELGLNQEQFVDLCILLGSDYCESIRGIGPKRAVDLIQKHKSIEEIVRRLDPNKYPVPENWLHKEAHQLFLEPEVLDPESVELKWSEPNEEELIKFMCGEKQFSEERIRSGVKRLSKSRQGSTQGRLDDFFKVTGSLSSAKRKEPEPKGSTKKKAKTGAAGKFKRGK
Sequence of Bifunctional 3'-5' exonuclease/ATP-dependent helicase WRN (Homo sapiens) (Q14191 whole entry, looked up): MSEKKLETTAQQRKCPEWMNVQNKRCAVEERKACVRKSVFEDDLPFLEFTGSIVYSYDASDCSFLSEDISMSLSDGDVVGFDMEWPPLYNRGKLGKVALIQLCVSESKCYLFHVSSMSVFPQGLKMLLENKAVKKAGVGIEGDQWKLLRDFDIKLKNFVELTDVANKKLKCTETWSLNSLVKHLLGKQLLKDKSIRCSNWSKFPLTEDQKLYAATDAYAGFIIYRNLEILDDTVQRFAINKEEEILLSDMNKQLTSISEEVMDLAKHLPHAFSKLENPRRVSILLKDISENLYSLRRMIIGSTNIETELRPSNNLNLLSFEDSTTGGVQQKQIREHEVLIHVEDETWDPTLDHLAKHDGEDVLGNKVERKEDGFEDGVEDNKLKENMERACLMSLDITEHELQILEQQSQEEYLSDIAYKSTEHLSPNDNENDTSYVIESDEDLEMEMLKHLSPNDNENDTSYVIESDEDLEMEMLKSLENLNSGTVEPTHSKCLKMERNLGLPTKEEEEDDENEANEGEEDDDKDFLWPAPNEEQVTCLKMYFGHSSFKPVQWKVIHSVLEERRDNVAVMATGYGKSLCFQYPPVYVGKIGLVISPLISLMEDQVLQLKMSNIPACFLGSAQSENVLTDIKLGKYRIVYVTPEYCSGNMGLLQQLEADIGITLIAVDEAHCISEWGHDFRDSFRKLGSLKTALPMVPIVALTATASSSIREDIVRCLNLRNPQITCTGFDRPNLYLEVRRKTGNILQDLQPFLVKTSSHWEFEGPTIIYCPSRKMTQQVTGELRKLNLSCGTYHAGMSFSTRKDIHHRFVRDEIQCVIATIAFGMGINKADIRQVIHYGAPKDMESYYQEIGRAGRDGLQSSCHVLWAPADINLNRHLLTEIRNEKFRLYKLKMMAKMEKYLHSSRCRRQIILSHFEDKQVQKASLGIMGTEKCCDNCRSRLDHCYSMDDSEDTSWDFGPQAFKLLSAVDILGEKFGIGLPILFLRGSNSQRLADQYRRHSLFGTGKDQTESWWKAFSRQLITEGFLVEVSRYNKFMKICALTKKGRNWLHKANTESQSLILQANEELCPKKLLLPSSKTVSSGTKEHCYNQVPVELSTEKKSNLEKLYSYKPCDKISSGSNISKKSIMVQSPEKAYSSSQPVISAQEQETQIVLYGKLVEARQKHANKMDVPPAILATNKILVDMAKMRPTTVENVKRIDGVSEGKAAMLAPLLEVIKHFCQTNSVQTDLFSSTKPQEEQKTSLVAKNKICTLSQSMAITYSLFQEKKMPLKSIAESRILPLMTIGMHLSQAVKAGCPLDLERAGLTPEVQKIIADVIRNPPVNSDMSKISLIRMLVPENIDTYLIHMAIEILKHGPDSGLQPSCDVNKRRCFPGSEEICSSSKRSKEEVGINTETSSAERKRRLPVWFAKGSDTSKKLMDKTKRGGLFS

Structure (SMILES): Cc1ccc(C(=O)O)cc1-c1ccc(/C=C2\SC(=O)N(CC(=O)Nc3ccc4c(c3)OCO4)C2=O)o1
- Potency [1]: 7.52 µM (active)
- Potency [2]: 19 µM (active)
- Potency [3]: 19 µM (active)

Structure (SMILES): O=S(=O)(CCOCc1ccc(-c2ccc3ncnc(Nc4ccc(OCc5cccc(F)c5)c(Cl)c4)c3c2)o1)c1ccccc1
- outcome [4]: inactive

Structure (SMILES): CN1CCN(CCCNC(=O)c2ccc(/C=C3\Oc4ccccc4N(Cc4ccc(Cl)cc4)C3=O)cc2)CC1
- Potency [1]: 42.3 µM (active)
- Potency [2]: 23.9 µM (active)
- Potency [3]: 19 µM (active)

Structure (SMILES): CN1CCN(Cc2ccc(-c3cc4ncnc(Nc5ccc(OCc6cccc(F)c6)c(Cl)c5)c4s3)o2)CC1
- outcome [4]: inactive

Structure (SMILES): Fc1cccc(COc2ccc(Nc3ncncc3C#Cc3ccccc3)cc2Cl)c1
- outcome [4]: inactive

Structure (SMILES): C=CC1=C(C(=O)O)N2C(=O)[C@@H](NC(=O)/C(=N/OCC(=O)O)c3csc(N)n3)[C@H]2SC1
- Potency [1]: 2.67 µM (active)
- Potency [2]: 33.8 µM (active)
- Potency [3]: 3.38 µM (active)

Structure (SMILES): Fc1ccc(-c2ncn(CCCN3CCOCC3)c2-c2ccncc2)cc1
- outcome [4]: inactive

Structure (SMILES): O=C(COC(=O)c1ccc([N+](=O)[O-])o1)NC12CC3CC(CC(C3)C1)C2
- Potency [2]: 8.49 µM (active)

Structure (SMILES): CCCN1CCN(C(=O)Cn2ncc3ccccc32)CC1
- Potency [3]: 75.7 µM (active)

Structure (SMILES): CCOc1ccccc1C(=O)NCc1ccco1
- Potency [5]: inactive

Structure (SMILES): CC(=O)OC1CCC2(C)C(=CCC3C4CC(=O)N(O)C(=O)C4(C)CCC32)C1 (stereo not given)
- Potency [2]: 23.9 µM (active)

Structure (SMILES): COc1cccc2c1C(=O)c1c(O)c3c(c(O)c1C2=O)CC(O)(C(C)=NNC(=O)c1ccc(Cl)c(Cl)c1)CC3OC1CC(N)C(O)C(C)O1 (stereo not given)
- Potency [6]: 1.92 µM (active)
- Potency [5]: inactive

Structure (SMILES): O=C(O)C(c1ccccc1)N1C(=O)/C(=C\c2ccc(-c3cccc(Cl)c3)o2)SC1=S (stereo not given)
- Potency [1]: 67 µM (active)
- Potency [2]: 75.7 µM (active)
- Potency [3]: 75.7 µM (active)

Structure (SMILES): C#Cc1ccc([C@@H]2C=C(C(=O)O)O[C@H](OCCCCO)C2)cc1
- Potency [3]: 84.9 µM (active)

Structure (SMILES): CCc1nc2cccnc2n1-c1ccc(C(=O)O)cc1
- Potency [3]: 10.7 µM (active)

Structure (SMILES): COc1nc(N=C(N)N)nc2c(C)cccc12
- Potency [2]: 33.8 µM (active)

Structure (SMILES): ON=C1/C(=N\O)CC2(C/C1=N/O)OCCO2
- Potency [1]: 59.7 µM (active)
- Potency [3]: 30.1 µM (active)

Structure (SMILES): Cc1ccc(-c2nc(SCc3ccc(Br)cc3)n3[nH]c(=O)cc3n2)cc1
- Potency [6]: 13.6 µM (active)
- Potency [5]: inactive

Structure (SMILES): COc1cc(NC(=O)COC(=O)c2ccc([N+](=O)[O-])s2)cc(OC)c1OC
- Potency [2]: 6.01 µM (active)

Structure (SMILES): CN1CCN(S(=O)(=O)c2cccc(C(=O)Nc3sccc3C#N)c2)CC1
- Potency [6]: 24.1 µM (active)
- Potency [5]: inactive

Structure (SMILES): Cc1cc(/C=C2\SC(=O)N(C)C2=O)c(C)n1-c1cccc(C(=O)O)c1
- Potency [1]: 47.4 µM (active)
- Potency [3]: 30.1 µM (active)

Structure (SMILES): CC(=O)Nc1ccc(Nc2c3ccccc3nc3ccccc23)cc1
- Potency [2]: 30.1 µM (active)

Structure (SMILES): CN(C)c1nc(Nc2ccc(Cl)c(Cl)c2)nc(N(C)C)n1
- Potency [6]: inactive
- Potency [5]: inactive

Structure (SMILES): COc1ccc(Cl)cc1-c1cc(C(=O)Nc2cc(OC)c(OC)c(OC)c2)[nH]n1
- Potency [5]: inactive

Structure (SMILES): O=C(N/N=C/c1ccco1)c1ccc(C(=O)N/N=C/c2ccco2)o1
- Potency [1]: 42.3 µM (active)
- Potency [3]: 53.6 µM (active)

Structure (SMILES): Cc1ccc(-c2nn(-c3ccccc3)cc2/C=C2\SC(=S)N(CCCCCC(=O)O)C2=O)o1
- Potency [1]: 29.9 µM (active)
- Potency [3]: 75.7 µM (active)

Structure (SMILES): N#C/C(=C\C1=C(N2CCOCC2)C(=C\c2ccccc2)/CC1)C(=O)Nc1ccccc1F
- Potency [6]: 38.3 µM (active)
- Potency [5]: inactive
- Potency [3]: 30.1 µM (active)

Structure (SMILES): O=C(COC(=O)CCC(=O)c1cccs1)NCc1ccco1
- Potency [1]: 23.8 µM (active)
- Potency [3]: 75.7 µM (active)

Structure (SMILES): Cc1nnc(SCC(=O)Nc2ccc(S(=O)(=O)Nc3ccc(Cl)nn3)cc2)s1
- Potency [3]: 53.6 µM (active)

Structure (SMILES): O=C(Nc1ccccc1)c1nnsc1S(=O)(=O)c1ccc(Cl)cc1
- Potency [5]: inactive

Structure (SMILES): O=C(CCNC(=O)c1ccccc1)NN=Cc1ccc(Br)o1
- Potency [2]: 84.9 µM (active)

Structure (SMILES): Cc1cc(/C=N/Nc2ccc([N+](=O)[O-])cn2)c(C)n1-c1cccc(C(=O)O)c1
- Potency [1]: 67 µM (active)
- Potency [3]: 26.9 µM (active)

Structure (SMILES): O=[N+]([O-])c1ccc(C=Nc2ccc(Cl)cc2Cl)s1
- Potency [2]: 6.75 µM (active)

Structure (SMILES): CCN(CC)CCOc1ccc2c(c1)C(=NNC(=O)c1ccccn1)c1cc(OCCN(CC)CC)ccc1-2
- Potency [6]: 13.6 µM (active)
- Potency [5]: 2.15 µM (active)

Structure (SMILES): O=c1[nH]c2ccccc2n2c(-c3ccccc3)nnc12
- Potency [5]: inactive

Structure (SMILES): O=C(Cc1ccc(S(=O)(=O)N2CCCC2)s1)NC1CCCCCC1
- Potency [3]: 60.1 µM (active)

Structure (SMILES): COC(=O)Cc1cc(=O)n(-c2nc3ccccc3s2)[nH]1
- Potency [3]: 84.9 µM (active)

Structure (SMILES): CCN1CCN(CCCNC(=O)c2ccc3c(c2)sc2nc(-c4ccc(OC)cc4)cn23)CC1
- Potency [2]: 33.8 µM (active)

Structure (SMILES): CCN1CCN(CCNC(=O)c2ccc3c(c2)NC(=O)/C(=C\c2ccc(OC)c(OC)c2)S3)CC1
- Potency [2]: 33.8 µM (active)
